For 84 compounds, inhibition results are on record in PubChem BioAssay AID1962 (The Scripps Research Institute Molecular Screening Center, 2009).

Out of some 300,000 compounds screened, about 2,500 (0.83%) were called active. This excerpt belongs to a sample that is enriched for actives. Unmarked numbers belong to inactive results.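 The calls were made as follows: active = inhibition above the mean of all tested compounds plus 3 SD, set per screening campaign (cut at about 24% in these data); inactive = the rest.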

In general, inhibition refers to the relative decrease from the control value, in per cent.

For this assay, the system named is tRNA 2'-phosphotransferase TPT1 (Candida albicans SC5314). Nature of the assay: Candida albicans TPT1 enzyme inhibitors, primary screen, biochemical, fluorescence polarization (AID 1962).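 Also: plate controls were DMSO alone for no effect and ferristatin control at 100 nM for full effect.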 To be noted: recombinant caTPT1, FP RNA substrate dephosphorylation; at 5 µM; stronger effect = higher value. On the technique in general: In fluorescence polarisation assays a small probe gives low polarisation when free and higher when bound to something large.
With `Cc1ccc2[nH]c(=O)c(CC(=O)O)c(-c3ccccc3)c2c1`, the inhibition is -1.99%. The same measure for `CC(C)c1ccc(Nc2nnc(SCC(=O)c3nnc(-c4ccccc4)o3)s2)cc1`: 42% (active); for `COCC(=O)Nc1c(I)c(C(=O)NCC(O)CO)c(I)c(C(=O)N(C)CC(O)CO)c1I` (centres undefined): 1.86%; for `O=C(NC1CCCCC1)C1CCCN(S(=O)(=O)c2ccc(Br)s2)C1` (centres undefined): -22.4%.

On to `Cc1cc(NC(=O)CCS(=O)(=O)c2ccc(F)cc2)no1`, for which the inhibition was -4.5%. The same measure for `COC(=O)c1ccc(/C=N/N2C(C)CCCC2C)cc1` (centres undefined): 0.75%. The same measure for `O=C(C[n+]1cc(Br)cc2ccccc21)c1ccc(F)cc1`: 25.1% (active); for `COc1ccc(N2CCN(C(=O)/C(C#N)=C/c3ccccc3)CC2)cc1`: 19.5%; for `CC(=O)N/C(=C/c1ccc(Cl)cc1)C(=O)NCCc1c[nH]c2ccccc12`: -3.35%.

Take `COC1=C/C(=C/c2c(N)n3nc(CC(=O)N4CCOCC4)sc3nc2=O)C=CC1=O`: the inhibition is 9.73%. As to `CC1CCN(C(=O)c2ccc3c(=O)n4c(nc3c2)CCCCC4)CC1`, the inhibition is -0.96%. Under `Cn1cc[n+](C)c1COc1ccc(C=O)cc1` stands -0.82%; under `CSc1nc(N(C)NC(=O)c2cccc(C)c2)c2ccccc2n1`, -0.9%.

Turning to `O=C(NCCCN1CCOCC1)c1cnn2c(-c3ccccc3)cc(-c3ccccc3)nc12`, the inhibition was -0.23%.

As for `COC(=O)c1cc(S(=O)(=O)NCC2CCN(Cc3ccc(Cl)cc3)CC2)cn1C`, the inhibition was -1.04%.

Consider `COCCCNC(=O)Cn1c(=O)n(Cc2ccccc2Cl)c(=O)c2cc(OC)c(OC)cc21`, for which the inhibition was 1.46%. The same measure for `Oc1ccc(/C=N/Nc2nc(-c3ccccc3F)nc3ccccc23)c(O)c1`: 24.8% (active). Under `O=C1Nc2ccccc2/C1=C/c1ccnc2ccccc12` stands -1.13%. The same measure for `COc1cccc(/C=C(/CC(=O)Nc2ccc(N3CCOCC3)cc2)c2nc3ccccc3s2)c1`: 9.31%.

Consider `NNC(=O)c1oc2nc(-c3ccccc3)cc(-c3ccco3)c2c1N`, for which the inhibition was 79.6% (active). The same measure for `COc1ccc(/C=C(/NC(=O)c2ccc(C)cc2)c2nc3ccccc3[nH]2)cc1OC`: -0.67%; for `CSc1ncccc1C(=O)Nc1nc2ccc(F)cc2s1`: -0.86%; for `COC(=O)Cc1[nH]n(-c2nc3ccccc3s2)c(=O)c1C(C)=Nc1ccc(OC)cc1`: 1.09%. Turning to `CC(=O)N1c2ccccc2N(Cc2ccc([N+](=O)[O-])cc2)C(=O)C1(C)C`, the inhibition was 9.11%. The same measure for `Cc1ccc(Cl)c(NC(=O)CN(C)CC(=O)Nc2ccc(F)c(F)c2F)c1Cl`: 2.01%; for `N#C/C(=C/c1ccc(N2CCCCC2)o1)C(=O)NCCc1c[nH]c2ccccc12`: 178% (active). The same measure for `O=C(NCCCCCCNC(=O)NCc1ccco1)NCc1ccco1`: -3.7%; for `CC(=O)Nc1cccc(Oc2cc(C#N)c(C#N)cc2N2CCOCC2)c1`: -0.51%. The same measure for `COc1ccc(/C=C2\SC(=S)N(CC(=O)NNC(=O)c3ccncc3)C2=O)cc1`: -4.74%; for `Cc1cc(C)nc(NNC2=CC(=O)CC(C)(C)C2)n1`: -0.26%. Take `NC(=O)NCCCC(=O)O`: the inhibition was -0.59%. As for `C[n+]1ccc(/C=C/c2c[nH]c3ccccc23)cc1`, the inhibition was 56% (active). Under `CCC(c1nnnn1Cc1ccccc1)N(Cc1cc2cc(OC)ccc2[nH]c1=O)CC1CCCO1` (centres undefined) stands -1.86%; under `CCC(c1nnnn1Cc1ccco1)N(Cc1cc2cc(OC)ccc2[nH]c1=O)C1CCCCC1` (centres undefined), 38.4% (active). Under `Cc1cccc(C2=N/C(=C/c3cccs3)C(=O)O2)c1` stands -1.73%; under `CCOc1ccc(/C=C/C(=O)N(CC)CC(=O)NCc2cccs2)cc1OC`, -3.86%; under `C#CCOCCOCCOCCNc1nc(N2CCN(C(=O)CCCCCCCCCCNC(=O)[C@H]([C@@H](C)CC)n3cc(CCCCN=C(N)N)nn3)CC2)nc(N2CCN(C(=O)CCCCCCCCCCNC(=O)[C@H](CO)n3cc(CCCSC)nn3)CC2)n1`, -0.55%.

For the compound `NS(=O)(=O)c1ccc(-c2ccc(/C=C3\SC(=O)NC3=O)o2)cc1`, the inhibition is 0.01%. Under `COc1cc2c(cc1O)[C@H](Cc1ccc(Oc3cc(C[C@@H]4NCCc5cc(OC)c(O)cc54)ccc3O)cc1)NCC2` stands 30% (active); under `COc1ccc(CN(C)C(=S)Nc2ccc(Cl)cc2Cl)cc1`, -3.43%. The same measure for `Cc1cccc[n+]1CC(=O)c1ccccc1`: -3.95%.

Turning to `CCN1/C(=C\c2ccc3ccccc3[n+]2CC)Sc2cc(C)ccc21`, the inhibition is 68.7% (active). The same measure for `Cc1cccc(N2CCN(C(=O)COCc3cc(-c4ccc5c(c4)OCO5)on3)CC2)c1C`: -0.74%.

Turning to `Cc1sc2nc(CSCC(=O)Nc3c(Cl)cccc3Cl)[nH]c(=O)c2c1C`, the inhibition is 17.1%. On to `CCCCN(CCCC)CCNC(=O)CN1C(=O)COc2ccc(S(=O)(=O)N3CCOCC3)cc21`, for which the inhibition is -4.55%.

As to `Cc1nc2ccccc2nc1N/N=C/c1ccc(O)cc1O`, the inhibition was 1.81%. The same measure for `CCN1C(=O)/C(=c2\s/c(=C3\Sc4ccccc4N3C)c(=O)n2C)N(C)C1=S`: -1.53%; for `COc1ccc(Cn2c(=O)cc(C)[nH]c2=S)cc1`: -2.44%; for `Cc1ccc(C(=O)N2CCN(C(=O)N3CCOCC3)CC2)cc1`: -1.08%.

For the compound `COc1ccccc1C(=O)NCCC(=O)NCC(c1ccco1)N1CCCCC1` (centres undefined), the inhibition was 1.82%.

`COc1ccc(S(=O)(=O)NCC2CCCN(C(=O)c3occc3C)C2)cc1` (centres undefined): the inhibition is -4.48%. Under `O=C(CN1C(=O)c2ccccc2C1=O)NCc1ccc(C(=O)O)cc1` stands 36.6% (active); under `O=C(CSc1nc2ccc([N+](=O)[O-])cc2[nH]1)c1ccc(Cl)cc1`, -2.05%; under `Fc1ccc2nc(Nc3nc4c(s3)CCCC4)sc2c1`, 24.1% (active).

For the compound `COc1cccc(OC)c1C(=O)Nc1sc2c(c1C(N)=O)CCCC2`, the inhibition was -0.1%. Take `COc1ccccc1C(=O)NNC(=O)CCN1C(=O)/C(=C\c2ccccc2)SC1=S`: the inhibition was -5.63%. Take `Cc1ccc(S(=O)(=O)N2[C@@H](c3cccc(Cl)c3)C(C(=O)O)=CC[C@H]2c2ccc(Cl)c(Cl)c2)cc1`: the inhibition is 0.18%. As to `CN(C)C1=NC[C@H](Cc2ccccc2)N1CCc1ccc(F)cc1`, the inhibition was -4.71%. Under `CCN(CC)C(=O)C(=O)Nc1cccc(Br)c1` stands -2.63%. `CCN1/C(=C/c2ccc3ccc(C)cc3[n+]2CC)Sc2ccccc21`: the inhibition is 49.5% (active). The same measure for `COCCn1cnc2c1c(=O)n(CC(=O)NN)c(=O)n2Cc1ccccc1`: -3.43%; for `Cn1cc(CN2CCCCC2c2ccccn2)c(-c2ccc3c(c2)OCCO3)n1` (centres undefined): -1.42%. As to `Cc1c(C(=O)N2CCCc3ccccc32)sc2nc(-c3ccccc3)cn12`, the inhibition is -1.15%.

In the case of `Cc1cc(O)c(Sc2ccccc2)c(=O)o1`, the inhibition is 0.86%.

Take `COc1ccc(/C=C(\C#N)c2c[nH]c3ccccc23)cc1`: the inhibition was 0.42%. For the compound `CC(=O)c1sc(N/N=C/c2ccc(C(C)C)cc2)nc1C`, the inhibition is 23%.

As to `CC(C)(C)NC(=O)COC(=O)c1cc(Cl)ccc1[N+](=O)[O-]`, the inhibition was -0.54%. The same measure for `CN(C)c1ccc(/C=C2\NC(=S)N(Cc3ccccc3)C2=O)cc1`: 196% (active); for `CCOc1ccc(OCc2ccc(C(=O)Nc3cccc(C)n3)o2)cc1`: -2.96%; for `COc1ccc(Nc2ccc([N+](=O)[O-])cn2)cn1`: -14.7%. Under `Cc1ccc2nc(/C(C#N)=C\c3ccc(OC(=O)c4cccs4)cc3)[nH]c2c1` stands 4.21%; under `Cc1c(C(=O)OC(C)C)sc(NC(=O)c2cccnc2)c1C#N`, 31.6% (active). The same measure for `O=C(Nc1ccc(Cl)c(Cl)c1)N1CC=C(c2ccccc2)CC1`: -0.49%. In the case of `Cc1ccc(S(=O)(=O)N2[C@@H](c3ccccc3F)C(C(=O)O)=CC[C@H]2c2ccc(Cl)cc2)cc1`, the inhibition was -4.36%. As for `CCOc1ccc(/C=C2\SC(=S)N(NC(=O)c3ccncc3)C2=O)cc1OC`, the inhibition is 33.7% (active). Consider `CCOc1ccc(-n2cnnn2)cc1S(=O)(=O)N1CCC(C)CC1C` (centres undefined), for which the inhibition was 3.77%. The same measure for `COc1ccc(NC(=O)c2sccc2SCC#N)cc1`: -1.53%. Under `CCOc1cc(/C=C2/C(=N)N3OC(C)=CC3=NC2=O)ccc1OC` stands 6.06%; under `Cc1ccc(-n2c(C)cc(/C=N/Nc3ccc([N+](=O)[O-])cn3)c2C)c(C)c1`, 66.7% (active); under `CN(C)C(=O)N=NC(=O)N(C)C`, -3.37%. The same measure for `CCOc1ccc(-n2c(O)c(/C=N/Nc3nc(C)cc(C)n3)c3ccccc3c2=O)cc1`: -0.65%.

On to `CC(C)CCN1CCN=C1N(C)C`, for which the inhibition is 0.11%. Under `CNC(=S)NNC(=O)c1oc2nc(-c3ccccc3)cc(-c3ccco3)c2c1N` stands 5.89%; under `Nc1ccc(C(=O)Nc2ccccc2N)cc1`, -2.37%.
